Measured values as given in article PMC9838217, “Structure of SALL4 zinc finger domain reveals link between AT-rich DNA binding and Okihiro syndrome”.
Changes are numbered by the printed parent chain.

molecular target: T1, SALL4 ZFC4 WT (HT-SELEX) (Mus musculus, UniProt Q8BX22 870-940); assay: HT-SELEX; high values mean tight binding; conditions: protein: recombinant; vector His6-GST; dsDNA, one strand shown
T1 sequence: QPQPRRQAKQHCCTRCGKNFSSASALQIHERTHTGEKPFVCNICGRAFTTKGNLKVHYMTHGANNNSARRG
In short: (§1)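 In triplicate selections of up to 6 cycles, purified recombinant mouse SALL4 zinc finger cluster 4 (residues 870–940, 1 µg) was incubated 10 min at room temperature with library DNA (1.5 µg, then 200 ng) in 100 µl of 10 mM Tris–HCl pH 7.5, 50 mM NaCl, poly(dI-dC) and DTT, and complexes were captured on Ni2+ beads, washed and PCR-amplified. Sequencing was done on MiSeq with scanning for 6-mers. The binding signal is each canonical k-mer's read fraction, reported as fold change against the initial random library.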

Sequence | binding signal [fold-change vs cycle 0]
TATACA | 2.08 ± 0.107
CCGTGA | 0.39 ± 0.0265
AAACCT | 1.23 ± 0.0691
CTGTCA | 0.753 ± 0.03
AATACG | 1.06 ± 0.0521
GCAGGA | 0.338 ± 0.0276
AGGTAC | 0.804 ± 0.0355
ATAGCA | 1.2 ± 0.0655
CAAATG | 1.063 ± 0.0102
AAATGG | 1.11 ± 0.029
GTGAGA | 0.859 ± 0.0299
ACTCCA | 0.896 ± 0.0264
GTTTTA | 1.65 ± 0.0877
CATCTC | 0.879 ± 0.041
ATGCAA | 1.2 ± 0.113
AAAATC | 1.66 ± 0.102
ATACCA | 1.39 ± 0.0502
ACATTG | 1.17 ± 0.0218
GAGAGA | 0.898 ± 0.0151
AAAACT | 1.7 ± 0.107

Sequence | binding signal [fold-change vs cycle 0]
GATATC | 1.46 ± 0.0542
TCAGCA | 0.676 ± 0.0405
ACATGA | 1.38 ± 0.0574
CAGGGA | 0.492 ± 0.0092
ACTGAG | 0.855 ± 0.0344
CTTGCA | 0.697 ± 0.0262
TAACCA | 1.42 ± 0.042
CATAGA | 1.37 ± 0.0454
CCAATA | 1.24 ± 0.0729
CATTAA | 2.01 ± 0.0894
GGAAGA | 0.939 ± 0.0256
ACTTAT | 2.49 ± 0.156
CTTATA | 2.43 ± 0.156
CAGATA | 1.33 ± 0.0697
CATACC | 0.854 ± 0.0198
ACCAAT | 1.25 ± 0.0373
ACGAAA | 1.04 ± 0.0604
ATTTGG | 1.02 ± 0.0576
ACAAAC | 1.07 ± 0.057
ACACGG | 0.354 ± 0.0115

molecular target: T2, SALL4 ZFC4 R900W (HT-SELEX) (Mus musculus, UniProt Q8BX22 870-940, R900W); assay: HT-SELEX; high values mean tight binding; conditions: protein: recombinant; vector His6-GST; dsDNA, one strand shown
T2 sequence: T1 sequence with R31W
In short: as §1

Sequence | binding signal [fold-change vs cycle 0]
TATACA | 1.99 ± 0.114
CCGTGA | 0.468 ± 0.0123
CTGTCA | 0.862 ± 0.0445
GCAGGA | 0.413 ± 0.0223
AGGTAC | 0.942 ± 0.0186
GTGAGA | 0.971 ± 0.0233
GTTTTA | 1.66 ± 0.0685
AAAATC | 1.58 ± 0.0564
ACATTG | 1.29 ± 0.0215
GATATC | 1.45 ± 0.075
TCAGCA | 0.74 ± 0.0606
ACATGA | 1.49 ± 0.0283
CAGGGA | 0.57 ± 0.0327
CTTGCA | 0.7756 ± 0.00768
TAACCA | 1.47 ± 0.047
CATTAA | 1.95 ± 0.11
ACTTAT | 2.19 ± 0.135
CTTATA | 2.09 ± 0.123
CATACC | 0.927 ± 0.0242
ACACGG | 0.455 ± 0.00764

molecular target: T3, SALL4 ZFC4 G921D (HT-SELEX) (Mus musculus, UniProt Q8BX22 870-940, G921D); assay: HT-SELEX; high values mean tight binding; conditions: protein: recombinant; vector His6-GST; dsDNA, one strand shown
T3 sequence: T1 sequence with G52D
In short: as §1

Sequence | binding signal [fold-change vs cycle 0]
TATACA | 1.77 ± 0.145
CCGTGA | 0.578 ± 0.0442
AAACCT | 1.34 ± 0.0704
CTGTCA | 0.932 ± 0.0438
AATACG | 1.1 ± 0.0362
GCAGGA | 0.489 ± 0.0596
AGGTAC | 0.9735 ± 0.00829
ATAGCA | 1.23 ± 0.0807
CAAATG | 1.17 ± 0.0276
AAATGG | 1.16 ± 0.0413
GTGAGA | 0.986 ± 0.0119
ACTCCA | 1.03 ± 0.0296
GTTTTA | 1.54 ± 0.113
CATCTC | 1.01 ± 0.0361
ATGCAA | 1.18 ± 0.0528
AAAATC | 1.53 ± 0.0679
ATACCA | 1.35 ± 0.0639
ACATTG | 1.28 ± 0.0251
GAGAGA | 1.06 ± 0.0177
AAAACT | 1.57 ± 0.146

Sequence | binding signal [fold-change vs cycle 0]
GATATC | 1.39 ± 0.0375
TCAGCA | 0.841 ± 0.0603
ACATGA | 1.4 ± 0.088
CAGGGA | 0.629 ± 0.0495
ACTGAG | 1.01 ± 0.0137
CTTGCA | 0.856 ± 0.0345
TAACCA | 1.37 ± 0.0838
CATAGA | 1.34 ± 0.0648
CCAATA | 1.22 ± 0.0438
CATTAA | 1.74 ± 0.165
GGAAGA | 1.12 ± 0.0151
ACTTAT | 1.9 ± 0.197
CTTATA | 1.82 ± 0.197
CAGATA | 1.29 ± 0.0843
CATACC | 0.944 ± 0.0221
ACCAAT | 1.33 ± 0.0543
ACGAAA | 1.11 ± 0.0388
ATTTGG | 1.1 ± 0.038
ACAAAC | 1.23 ± 0.0372
ACACGG | 0.548 ± 0.0679
